rCAG RNA binder: r(CAG) repeat RNA binding | TO-PRO-1 dye displacement fluorescence | inhibition, % at 3 µM | hit rate 1.3% among 370,000 | AID 651821;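 active means inhibition above the plate cutoff, the mean of all test compounds on that plate plus 3 SD, cut at about 35% in these data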;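 further: 0% = DMSO alone and 100% = 100 µM mitoxantrone as full dye displacement; higher means more dye released from RNA so lower well fluorescence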
ADAM17 inh: inhibits human ADAM17. recombinant ADAM17, EDANS/DABCYL FRET peptide cleavage. P78536. inhibition, % at 6.95 µM. hit rate 0.83% among 370,000;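 active means inhibition above the mean of compounds lying between control limits plus 3 SD, set per campaign, cut at about 8.5% in these data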;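 further: 0% = DMSO-only wells as the low control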
Target sequence (P78536 215-824 limits assumed): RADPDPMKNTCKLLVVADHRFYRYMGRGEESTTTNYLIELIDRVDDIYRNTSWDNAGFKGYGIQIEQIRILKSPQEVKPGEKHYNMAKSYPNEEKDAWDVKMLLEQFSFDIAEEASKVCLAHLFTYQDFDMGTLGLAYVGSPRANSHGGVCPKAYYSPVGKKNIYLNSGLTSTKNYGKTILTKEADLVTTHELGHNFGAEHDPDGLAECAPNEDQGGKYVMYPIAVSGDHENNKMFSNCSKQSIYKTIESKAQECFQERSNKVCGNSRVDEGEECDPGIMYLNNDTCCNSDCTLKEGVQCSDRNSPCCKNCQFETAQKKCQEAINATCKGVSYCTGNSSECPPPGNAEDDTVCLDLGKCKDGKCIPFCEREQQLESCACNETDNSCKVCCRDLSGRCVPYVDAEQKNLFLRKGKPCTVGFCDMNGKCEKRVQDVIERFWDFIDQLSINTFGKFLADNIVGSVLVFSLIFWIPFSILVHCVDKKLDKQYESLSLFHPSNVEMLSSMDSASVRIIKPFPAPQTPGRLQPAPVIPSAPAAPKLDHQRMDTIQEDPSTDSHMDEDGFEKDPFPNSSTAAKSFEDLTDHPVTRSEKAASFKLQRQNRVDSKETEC
DSG3 Ab inh: inhibitors of pemphigus antibody binding to human desmoglein-3; P32926; DSG3-coupled beads, scFv-anti-DSG3-GFP binding, flow cytometry; hits give low values; binding (percent of control), % at 10 µM; hit rate 0.48% among 310,000; AID 588358;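 active means binding more than 3 SD below its plate's average and above zero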;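 further: hits lower antibody fragment binding to DSG3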
MPTP block: inhibitors of mitochondrial permeability transition pore | isolated mouse mitochondria, Ca2+ swelling absorbance, 30 min | inhibition, % at 10 µM | hit rate 1.4% among 360,000;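 active means inhibition of 50% or more, scaled per plate between neutral and stimulator controls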;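 further: 0% = DMSO wells given calcium and 100% = 1 mM EGTA wells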
proKLK7 act: activators of human kallikrein-7 zymogen; purified proKLK7, EDANS-DABCYL substrate fluorescence; 100% is mature enzyme control, 0% vehicle; activation, % at 7 µM; hit rate 0.9% among 370,000; AID 652039;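 active means activation above the mean of all tested compounds plus 3 SD, computed per campaign excluding outliers beyond control limits, cut at about 13% in these data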
ADAM10 inh: inhibits human ADAM10; O14672; recombinant ADAM10, EDANS/DABCYL FRET peptide cleavage, 3 h; inhibition, % at 7 µM; hit rate 0.62% among 370,000;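 active means inhibition above a per-campaign cutoff equal to the mean of compounds falling between control-based bounds plus 3 SD, cut at about 20% in these data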;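 further: 0% = DMSO wells while the 100% control is not disclosed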
proKLK7 act conf: proKLK7 activation, confirmation; AID 686949; hit rate 68% among 3,200; activation, % at 7 µM; purified proKLK7, EDANS-DABCYL substrate fluorescence; scaled: vehicle 0, mature enzyme 100; shares compounds with proKLK7 act;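 active means activation, as change over the incubation, above the mean of all tested compounds plus 3 SD, cut at about 13% in these data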
EDANS interfere: optically interferes with EDANS-DABCYL signal, flagging KLK7 hits; EDANS-DABCYL substrate fluorescence interference, no enzyme, 4 h; solvent 0%, active enzyme control 100%; activation, % at 7 µM; shares compounds with proKLK7 act; AID 686952; hit rate 80% among 3,200;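 active means activation above the all-compound mean plus 3 SD, ignoring values outside control-based bounds, cut at about 4.8% in these data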;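 further: value is the 4 h activation minus the activation read at time zero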
* = called active by the depositor; i = inactive; / = no result shown. Shown are actives, neighbours in structure and some others; about 4.7% of the full set was active somewhere.

SMILES	rCAG RNA binder	ADAM17 inh	DSG3 Ab inh	MPTP block	proKLK7 act	ADAM10 inh	proKLK7 act conf	EDANS interfere
CNc1oc(-c2ccccc2)nc1C#N	0	-318	/	0	-14	i	/	/
C=CCOc1ccc(/C=N/NC(=O)c2c(C)nc3ccc(Cl)cn23)cc1	1	2	95	1	23*	2	348*	333*
COc1ccc(NC(=O)COC(=O)c2c3c(nc4ccccc24)CCCC3)cc1	8	3	/	6	0	19	/	/
O=C(CSc1nc2ccccc2n1Cc1ccccc1)NN=Cc1c[nH]c2ccccc12	13	7	/	/	1	12	/	/
COc1ccc(-c2cc(C(=O)NCC3CCCO3)c3cc(C)ccc3n2)cc1 (centres undefined)	-1	-227	113	-1	25*	i	-40	-36
N#CC(C#N)=Cc1c[nH]c(=O)c(C#N)c1Nc1ccccc1	-4	i	97	2	62*	i	63*	62*
Cc1cc(-c2nc3ccccc3s2)ccc1N	7	i	122	2	41*	i	-14	-15
Cc1ccc(F)cc1NC(=O)COC(=O)c1ccc2ncsc2c1	2	0	/	1	0	-6	/	/
COc1ccccc1NS(=O)(=O)c1cc(NC(=O)C(C)C)ccc1N1CCCCC1	6	7	123	-1	-1	12	/	/
CCOC(=O)c1nn(-c2ccccc2)c(C(=O)OCC)c1N	-3	i	105	0	18*	i	9	11*
Cc1cc(C)nc(-n2nc(C)c(Br)c2Nc2ccc(Br)cc2)n1	3	-2	96	2	0	-3	/	/
COCCN1CCn2c(nc3cc(NC(=O)NC4CCCCC4)ccc32)C1	-1	-286	/	-2	16*	i	-22	-14
CCCc1cc(=O)oc2c3c(cc(OCC(=O)NCCCn4ccnc4)c12)OC(C)(C)CC3	-7	i	108	-1	17*	i	-37	-40
CN(Cc1cnc2nc(N)nc(N)c2n1)c1ccc(C(=O)NC(CCC(=O)O)C(=O)O)c2ccccc12 (centres undefined)	9	-268	110	0	19*	i	2	3
CNC(=O)COc1ccccc1C(=O)Nc1ccc2c(c1)oc1ccccc12	19	-143	102	12	55*	i	-74	-111
Cc1ccc(C#N)c(SCC(=O)Nc2nccs2)n1	-3	-60	96	0	130*	-183	209*	182*
CC(C)(C)OC(=O)NC(Cc1ccccc1)C1CC(C#N)C(=O)O1 (centres undefined)	/	-5	/	/	/	-1	/	/
CC1(C)Cc2ccccc2-c2nc(NCCCO)n(-c3ccccc3)c(=O)c21	-7	-400	120	1	15*	i	-53	-30
CC(C)c1cc(NCCOCCO)n2c(nc3ccccc32)c1C#N	-2	i	94	1	54*	i	52*	50*
COc1ccccc1CN=Cc1[nH]c2ccc(Br)c(Cl)c2c1O	11	-1	158	1	0	3	/	/
CC(=O)Nc1ccc(NC(=O)C2Cc3c(-c4cccc(C(C)=O)c4)ccnc3O2)cc1 (centres undefined)	-1	-1	/	0	0	-11	/	/
O=C(Nc1cccc([N+](=O)[O-])c1)c1cccc(C(=O)Nc2cccc([N+](=O)[O-])c2)c1	8	-3	144	19	1	7	/	/
COc1cc2c(cc1NC(=O)COc1ccccc1OC)oc1ccccc12	3	-5	97	0	0	2	/	/
COC(=O)[C@]12C[C@H](CC(=O)NCCCCc3ccccc3)C(=O)N(Cc3ccccc3)C1=C[C@H](C1CCCC1)O[C@@H]2C	4	3	/	/	0	8	/	/
FC(F)(F)c1ccc2c(c1)NCC1CCCN21 (centres undefined)	-2	-92	110	4	68*	-283	46*	47*
